# Experimental data reported in the supplement of paper PMC11150407.
# Where a name gives a salt, the structure may show the parent alone. About 180 (8.6%) of roughly 2,100 compounds showed an effect of 50% or more. Many of the other results were omitted from the sample, so strong results are more common in it than they were.
# Tested on: MOLM1 and UCSD/AML1 (averaged)
# Assay: cell viability relative to DMSO control (POC); higher = less growth inhibition
# Settings: 1 µM; 72 h
# Procedure: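 Primary viability screen in the 3q26 EVI1-high AML cell lines MOLM1 and UCSD/AML1 (1.5e3 cells/well, 384-well), compounds at 1 uM for 72 h. ATP CellTiter-Glo read-out given as percent of viable cells over DMSO control (POC), averaged over duplicates. DMSO was the negative control and 5 uM etoposide the positive control. This mapping covers the MicroSource Spectrum and Selleck anticancer libraries (drug names).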
row,SMILES,cell viability [%]
1,C/C=C(\C)C(=O)O[C@@H]1c2c(ccc3ccc(=O)oc23)OC(C)(C)[C@@H]1OC(C)=O,101
2,OCc1c[nH]c2ccccc12,87.2
3,N[C@@H](Cc1c[nH]c2ccccc12)C(=O)O,89.5
4,c1ccc2c(CCNc3ccc(Nc4ccncc4)cc3)c[nH]c2c1,43.4
5,Cc1cc(O)c(C=O)c(O)c1C(=O)O,121
6,CC(=O)Oc1ccc2c(c1C(C)C)CCC1C(C)(C)CCC[C@]21C (some centres not stated),91.9
7,CC1(C)CC23C(=O)CCC(O)C2(C)CCC13 (configuration not stated),96.7
8,CN1CCC(c2c(O)cc(O)c3c(=O)cc(-c4ccccc4Cl)oc23)C(O)C1 (configuration not stated) [Flavopiridol (Alvocidib) HCl],1.36
9,CC(C)CCC[C@@H](C)[C@H]1CC[C@H]2[C@@H]3C(=O)C=C4C[C@@H](O)CC[C@]4(C)[C@H]3CC[C@]12C,95.7
10,CCN(CC)CCCCNc1ncc2cc(-c3cc(OC)cc(OC)c3)c(NC(=O)NC(C)(C)C)nc2n1,36.8
11,CCN(CC)CCNC(=O)COc1ccc(OC)cc1,97.5
12,Nc1nc(Nc2ccc(S(N)(=O)=O)cc2)nn1C(=O)c1c(F)cccc1F,53.8
13,Cn1c(=O)c(F)c(Nc2ccc(I)cc2F)c2c(=O)n(C[C@@H](O)CO)cnc21,24.8
14,Cn1c(=O)c2c(ncn2CC(O)CO)n(C)c1=O (configuration not stated),103
15,CC(O)Cn1cnc2c1c(=O)n(C)c(=O)n2C (configuration not stated),94.4
16,CC(C)c1cccc(=O)c(O)c1,93.6
17,COc1cc2ccc(=O)oc2c(O)c1O,88.3
18,CC1(O)CC2C(CC1O)C2(C)C (configuration not stated),87.5
19,COc1cc(-c2coc3cc(OCc4ccccc4)c(OC)c(O)c3c2=O)cc(O)c1OC,95.2
20,NC(Cn1ccc(=O)c(O)c1)C(=O)O (configuration not stated),92.7
21,CC(=O)O[C@@H]1C[C@H]2C(C)(C)[C@@H](O)CC[C@]2(C)[C@H]2CC[C@@]3(C)[C@H](c4ccoc4)OC(=O)[C@H]4O[C@]43[C@@]21C [beta-DIHYDROGEDUNOL],90.3
22,CC(C)C[C@@H](NC(=O)[C@H](C)NC(=O)CNC(=O)[C@@H](NC=O)C(C)C)C(=O)N[C@@H](C)C(=O)N[C@@H](C(=O)N[C@H](C(=O)N[C@H](C(=O)N[C@@H](Cc1c[nH]c2ccccc12)C(=O)N[C@H](CC(C)C)C(=O)N[C@@H](Cc1c[nH]c2ccccc12)C(=O)N[C@H](CC(C)C)C(=O)N[C@@H](Cc1c[nH]c2ccccc12)C(=O)N[C@H](CC(C)C)C(=O)N[C@@H](Cc1c[nH]c2ccccc12)C(=O)NCCO)C(C)C)C(C)C)C(C)C,5.86

row,SMILES,cell viability [%]
1,CC(=O)N[C@@H](Cc1c[nH]c2ccccc12)C(N)=O,101
2,CC(=O)N[C@@H](Cc1c[nH]c2ccccc12)C(=O)O,106
3,CC1(C)CC2C1CCC1(C)OC1CCC2(C)O (configuration not stated),95.8
4,Cc1cc(O)c(C)c(O)c1C(=O)O,97.3
5,O=C(NC1CCNCC1)c1n[nH]cc1NC(=O)c1c(Cl)cccc1Cl,13.3
6,NC1=NCCN1CC(=O)O,95.6
7,CC(C)(C)Cn1c(N)nc2ccc(-c3[nH]c(C(C)(C)C)nc3-c3ccc(F)cc3)nc21,91
8,C[C@@H](Oc1cc(-c2cnn(C3CCNCC3)c2)cnc1N)c1c(Cl)ccc(F)c1Cl,21.4
9,NC(=O)Nc1sc(-c2ccc(F)cc2)cc1C(N)=O,42.3
10,OC[C@H]1O[C@@H](O[C@H]2[C@H](O)[C@@H](O)[C@@H](O)O[C@@H]2CO)[C@H](O)[C@@H](O)[C@@H]1O,105
11,CCC(=O)OC1[C@@H]2CC3=C4CC(=O)O[C@@H](c5ccoc5)[C@]4(C)CCC3[C@@](C)(C2=O)[C@@H](CC(=O)OC)C1(C)C (some centres not stated),88.5
12,COc1ccc(-c2coc3c(OC)c(OC)cc(O)c3c2=O)cc1,101
13,C#CCCCCCCCCCCCC(O)CC(O)COC(C)=O (configuration not stated),88.5
14,COc1cc2c(cc1O)CC[C@@H]1[C@@H]2CC[C@]2(C)[C@@H](O)CC[C@@H]12 [2-Methoxyestradiol],13.7
15,COc1ccc2c(c1)CC[C@@H]1[C@@H]2CC[C@]2(C)[C@@H](O)CC[C@@H]12,96.8
16,C[C@]12CC[C@@H]3c4ccc(O)cc4CC[C@H]3[C@@H]1CC[C@@H]2O [Estradiol],96.7
17,C[C@]12CC[C@@H]3c4ccc(O)cc4CC[C@H]3[C@@H]1CC[C@@H]2O,91.5
18,CC[C@H](/C=C/[C@@H](C)[C@H]1CC[C@H]2[C@@H]3CCC4=CC(=O)CC[C@]4(C)[C@H]3CC[C@]12C)C(C)C,108
19,CC(=O)CCCCn1c(=O)c2c(ncn2C)n(C)c1=O,104
20,COc1c(O)cc2oc3cc(O)c(CC=C(C)C)c(O)c3c(=O)c2c1CC=C(C)C [alpha-MANGOSTIN],95.2
21,COc1cc(C(C)=O)cc(OC)c1O,105
22,COC(=O)C[C@H]1C(C)(C)C(=O)[C@@H]2CC3C4=CC(=O)O[C@@H](c5ccoc5)[C@]4(C)CC[C@@H]3[C@@]1(C)C2=O (some centres not stated),98.6

row,SMILES,cell viability [%]
1,O=C(c1ccc(OCCN2CCCCC2)cc1)c1c(-c2ccc(O)cc2)sc2cc(O)ccc12 [Evista (Raloxifene Hydrochloride)],95.1
2,CCCCOc1ccc(OCCCN2CCOCC2)cc1,97.5
3,O=C(c1ccc(OCCN2CCCCC2)cc1)c1c(-c2ccc(O)cc2)sc2cc(O)ccc12,83.3
4,O=C(Cc1ccc(-c2ccc(OCCN3CCOCC3)cc2)cn1)NCc1ccccc1,8.82
5,COC(=O)C(Cc1ccccc1)NC(=O)/C(=C1/OC(=O)C(c2ccccc2)=C1O)c1ccccc1 (configuration not stated),105
6,CC1(C)CC[C@]2(C(=O)O)CC[C@]3(C)C(=CCC4[C@@]5(C)CC[C@@H](O)C(C)(C)C5CC[C@]43C)C2C1 (some centres not stated),102
7,COc1ccc(-c2coc3cc(O)ccc3c2=O)c(O)c1O,99.7
8,CC(=O)O[C@H]1CC[C@]2(C)[C@H]3CC[C@@]4(C)[C@H](c5ccoc5)OC(=O)[C@H]5O[C@]54[C@]3(C)[C@H](OC(C)=O)C[C@H]2C1(C)C [3beta-ACETOXYDEOXODIHYDROGEDUNIN],91.2
9,COc1ccc2oc(-c3ccccc3)c(OC)c(=O)c2c1,98.7
10,COc1ccc(-c2cc(=O)c3c(OC)c(OC)c(OC)cc3o2)cc1OC,105
11,COc1ccc([C@@H]2CC(=O)c3c(O)cc(O[C@@H]4O[C@H](CO[C@@H]5O[C@@H](C)[C@H](O)[C@@H](O)[C@H]5O)[C@@H](O)[C@H](O)[C@H]4O)cc3O2)cc1O,92.8
12,c1ccc(-c2nn3c(c2-c2ccnc4cc(OCCN5CCOCC5)ccc24)CCC3)nc1,94.6
13,CC12CCC3C(CC3(C)C)C(C)(CCC1=O)O2 (configuration not stated),103
14,C=CCSCC(N)C(=O)O (configuration not stated),121
15,CCCCc1nc2cc(/C=C/C(=O)NO)ccc2n1CCN(CC)CC [SB939 (Pracinostat)],1.57
16,"CC1=CC(=O)CC(C)(C)C1(O)/C=C/C(C)=C\C(=O)O (mixture of isomers) [ABSCISIC ACID (cis,trans; +/-)]",102
17,O=Cc1ccccc1O[C@@H]1O[C@H](CO)[C@@H](O)[C@H](O)[C@H]1O,102
18,C[C@H](NC(=O)Cc1cc(F)cc(F)c1)C(=O)N[C@H](C(=O)OC(C)(C)C)c1ccccc1,76.1
19,COc1cc(OC)c2c(OC)c(-c3ccc4c(c3)OCO4)c(=O)oc2c1,101
20,COc1cc(OC)c2c(c1)OC(c1ccccc1)CC2=O (configuration not stated),105
21,COc1cc2c3cc1Oc1cc(ccc1O)C[C@@H]1c4c(cc(OC)c(O)c4Oc4ccc(cc4)C[C@@H]3N(C)CC2)CC[N+]1(C)C,100
22,NC(=O)Nc1cc(-c2cccc(F)c2)sc1C(=O)N[C@H]1CCCNC1,5.84

row,SMILES,cell viability [%]
1,CC(=O)O[C@H]1C[C@@H](OC(C)=O)C(C)(C)C2CC(=O)[C@]3(C)C(CC[C@@]4(C)[C@H](C(=O)O)OC(=O)C5OC543)[C@]21C (some centres not stated),89.8
2,CC(=O)O[C@H]1C[C@@H](OC(C)=O)C(C)(C)[C@@H]2C[C@@H](OC(C)=O)[C@@]3(C)C4=CC(=O)O[C@@H](c5ccoc5)[C@]4(C)CC[C@@H]3[C@@]12C,94.5
3,COC1=CC(=O)C(O)=C/C1=C\C=C\c1ccccc1,95
4,Cc1cc(O)cc(O)c1C(=O)O,115
5,NCCC(=O)N[C@@H](Cc1c[nH]cn1)C(=O)O,89.7
6,O=C(O)C1CC([C@@H]2CCCCN2)CN2CCCCC12 (some centres not stated),101
7,CC(C)n1nc(-c2ccc3oc(N)nc3c2)c2c(N)ncnc21,21.6
8,CCN1CCN(Cc2ccc(-c3cc4c(N[C@H](C)c5ccccc5)ncnc4[nH]3)cc2)CC1,53.4
9,COC(=O)c1c(C)c2c(c(C)c1O)OC(=O)c1c(C)c(Cl)c(O)c(Cl)c1O2,108
10,O=C(Cc1cccs1)N[C@@H]1C(=O)N2C(C(=O)[O-])=C(C[n+]3ccccc3)CS[C@H]12,96.4
11,COC1=CC(=O)C(C(=O)c2ccccc2)=CC1=O,103
12,C[C@]1(c2nc3c(C(N)=O)cccc3[nH]2)CCCN1 [ABT-888 (Veliparib)],101
13,Cc1ccc(C(=O)Nc2ccc(S(=O)(=O)O)c3cc(S(=O)(=O)O)cc(S(=O)(=O)O)c23)cc1NC(=O)c1cccc(NC(=O)Nc2cccc(C(=O)Nc3cc(C(=O)Nc4ccc(S(=O)(=O)O)c5cc(S(=O)(=O)O)cc(S(=O)(=O)O)c45)ccc3C)c2)c1,111
14,Cc1ccc(NC(=O)c2cccc(C(C)(C)C#N)c2)cc1Nc1ccc2ncn(C)c(=O)c2c1,42.7
15,COC(=O)Nc1ccc(-c2nc(N3CCOCC3)c3cnn(C4CCN(C(=O)OC)CC4)c3n2)cc1,25.9
16,c1ccc2c(-c3cnn4cc(-c5ccc(N6CCNCC6)cc5)cnc34)ccnc2c1,37.8
17,NC1(C(=O)O)CCCC1,93.7
18,CN(C)Cc1c(C(=O)NCCOc2ccc(C(=O)NO)cc2)oc2ccccc12,1.01
19,CC/C(=C(\c1ccccc1)c1ccc(OCCN(C)C)cc1)c1ccccc1 [Tamoxifen Citrate (Nolvadex)],53.6
20,CC/C(=C(\c1ccccc1)c1ccc(OCCN(C)C)cc1)c1ccccc1,105
21,COc1cc(C(=O)NCc2ccc(OCCN(C)C)cc2)cc(OC)c1OC,97.1
